# Reference: PubChem BioAssay AID2534 (National Center for Advancing Translational Sciences (NCATS), 2010)
# Inconclusive results are not listed. The source made the active and inactive calls. Calls follow the shape of the dose curve; as a rule, active = well fitted curve in the direction sought with a large enough effect; inconclusive = small, poorly fitted or top-dose-only effect, or effect the other way, or another doubt; inactive = no such curve, though single readings can be large or run the other way.
# Molecular target: Pyruvate kinase PKLR (Homo sapiens) (UniProt P30613)
# Sequence (P30613 whole entry, looked up): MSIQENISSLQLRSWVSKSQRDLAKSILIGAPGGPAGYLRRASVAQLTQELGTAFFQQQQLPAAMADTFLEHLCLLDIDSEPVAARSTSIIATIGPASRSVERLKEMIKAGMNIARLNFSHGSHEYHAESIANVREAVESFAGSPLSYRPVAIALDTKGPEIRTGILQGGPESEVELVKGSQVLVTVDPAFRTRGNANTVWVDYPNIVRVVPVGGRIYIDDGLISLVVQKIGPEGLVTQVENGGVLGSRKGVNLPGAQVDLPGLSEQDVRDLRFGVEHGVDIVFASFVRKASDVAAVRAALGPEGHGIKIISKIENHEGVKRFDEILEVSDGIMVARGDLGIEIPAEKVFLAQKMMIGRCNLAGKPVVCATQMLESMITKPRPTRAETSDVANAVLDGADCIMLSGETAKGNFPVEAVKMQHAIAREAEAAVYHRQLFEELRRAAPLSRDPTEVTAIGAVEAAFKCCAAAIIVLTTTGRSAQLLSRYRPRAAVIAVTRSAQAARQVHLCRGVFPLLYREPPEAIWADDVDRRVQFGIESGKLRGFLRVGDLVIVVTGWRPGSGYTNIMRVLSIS
# Assay: Secondary Concentration-Response Assay for Activators of Human Reticulocyte Pyruvate Kinase: for Probe SAR
# Conditions: purified hPK-R, ATP production, Kinase-Glo luminescence; series mostly up to 57.5 µM
# Text: NIH Chemical Genomics Center [NCGC]
# Wael M. Rabeh, Lyudmila Nedyalkova and Hee-Wan Park [Structural Genomics Consortium, 100 College St. Toronto, Ontario, Canada]
# Human pyruvate kinase reticulocyte (hPK-R) enzyme was supplied as a highly purified (>95% pure) preparation from Structural Genomics Consortium in Toronto (Ontario, Canada) and assayed for its ability to generate ATP from ADP using phosphoenolpyruvate (PEP) as a substrate. ATP generation was detected in a coupled reaction by luciferase-mediated luminescence, an ATP-dependent process. Pyruvate kinase substrates, PEP and ADP, were present in the assay at Km and approximately 10-fold below Km respectively. The enzyme was assayed at an intermediate level of activity to screen for both inhibitors and activators.
# NCGC Assay Protocol Summary for R-isoform
# Three uL of substrate mix (at r.t.) in assay buffer (50 mM Imidazole pH7.2, 50 mM KCl, 7 mM MgCl2, 0.01% Tween 20, 0.05% BSA) was dispensed into white solid bottom 1,536 well microtiter plates so that the final concentrations of substrates in the assay were 0.1 mM ADP and 0.5 mM PEP. 23 nL of compound were delivered by a pin tool and 1 uL of enzyme mix (final concentration of 0.1 nM) in assay buffer (4 degree Celsius) was added. Plates were incubated at room temperature for 1 hour. Two uL of detection mix (Kinase-Glo, Promega; at 4 degree Celsius protected from light) was added and luminescence read by a ViewLux (Perkin Elmer) at 1 second exposure/plate. Data were normalized to the uninhibited (row 31). Additionally, a no enzyme and 5-fold enzyme control was dispensed in row 32, split equally between the two conditions.
row,Structure (SMILES),outcome
1,O=C1CCc2cc(S(=O)(=O)Nc3ccc4ccccc4c3)ccc2N1,inactive
2,O=C1CCc2cc(S(=O)(=O)Nc3cccc(F)c3)ccc2N1,inactive
3,Cc1cc(N2C(=O)c3ccccc3C2=O)no1,inactive
4,CC(C)Nc1cccc(S(=O)(=O)N2CCCN(S(=O)(=O)c3ccc4c(c3)OCCO4)CC2)c1,inactive
5,O=C1CCc2cc(S(=O)(=O)Nc3ccncc3)ccc2N1,inactive
6,O=C1CCc2cc(S(=O)(=O)Nc3cccc(B(O)O)c3)ccc2N1,inactive
7,O=C1CCc2cc(S(=O)(=O)Nc3cc(F)cc(Cl)c3)c(F)cc2N1,inactive
8,O=C1c2ccccc2C(=O)N1c1ccc2ccccc2n1,inactive
9,O=C1CCc2cc(S(=O)(=O)Nc3ccc(F)c(Cl)c3)ccc2N1,inactive
10,Cc1ccc(C)c(SC2=N[S+](=O)([O-])c3cc(C(=O)Nc4ccc5ncccc5c4)ccc32)c1,inactive
